High-throughput results (PubChem BioAssay)
B2AR arrestin: qHTS assay of beta-arrestin-biased ligands of beta2-adrenergic receptor; Beta-2 adrenergic receptor (Homo sapiens), P07550; beta-arrestin recruitment to beta2AR, cell-based reporter; Potency, µM (highest dose often 46.1 µM), actives largely listed as activators; 330,000 compounds, 0.02% hits; active = well fitted curve in the direction sought with a large enough effect; inconclusive = small, poorly fitted or top-dose-only effect, or another doubt; inactive = no such curve, though single readings can be large; an effect the other way counts as inactive or inconclusive; note: nearly all actives have a fitted effect of over 65% in size
GAA inh: qHTS Assay for Inhibitors of Human alpha-Glucosidase as a Potential Chaperone Treatment of Pompe Disease; 200,000 compounds, 0.005% hits; Potency, µM (top dose mostly 76.9 µM), most hits filed as inhibitors; purified human GAA, 4-MU-alpha-glucoside fluorescence; Lysosomal alpha-glucosidase (Homo sapiens), P10253; active = well fitted curve in the direction sought with a large enough effect; inconclusive = small, poorly fitted or top-dose-only effect, or another doubt; inactive = no such curve, though single readings can be large; an effect the other way counts as inactive or inconclusive
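Compounds are titrated up to 77 uM against 4 nM human enzyme. Substrate 4-methylumbelliferyl-alpha-D-pyranoside (400 uM) reacts 20 min at room temperature in pH 5.0 buffer; liberated 4-methylumbelliferone is read at 440 nm.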
aGlu spleen mod: qHTS Assay for Inhibitors and Activators of Human alpha-Glucosidase From Spleen Homogenate. human spleen homogenate, 4-MU-alpha-glucoside fluorescence. Potency, µM (top dose mostly 79.9 µM), usual class: inhibitors. 240,000 compounds, 0.006% hits. AID 2112, 2009; active = well fitted curve in the direction sought with a large enough effect; inconclusive = small, poorly fitted or top-dose-only effect, or another doubt; inactive = no such curve, though single readings can be large; an effect the other way counts as inactive or inconclusive
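Human spleen homogenate (1 ug) incubated with compounds and 1 mM 4-methylumbelliferyl-alpha-D-glucopyranoside in pH 5.0 citrate/phosphate buffer, 37 C, 40 min. Stopped at pH 10; 4-MU fluorescence (Ex 365/Em 440 nm); AC50 by Hill fit.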
FBPA coupling cs: qHTS Assay for Inhibitors of Fructose-1,6-bisphosphate Aldolase from Giardia Lamblia: Coupling assay counterscreen; activity change, negative = inhibition, % at 58.2 µM, hits read low; coupling enzyme system counterscreen, AmpLite Red fluorescence; AID 2472, 2010; 290,000 compounds, 0.67% hits; in the data active = activity change below about -30%
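Final compound at 57.5 uM, incubated 10 min at RT with coupling enzyme reagent (glyceraldehyde-3-phosphate), then 20 min with substrate and AmpLite Red detection. Fluorescence read at 525/598 nm; tests interference with the coupling assay, not aldolase inhibition.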
GAA glycogen mod: qHTS Assay for Inhibitors and Activators of Human alpha-Glucosidase Cleavage of Glycogen | Lysosomal alpha-glucosidase (Homo sapiens), P10253 | recombinant GAA, glycogen substrate, Amplex Red glucose oxidase fluorescence | Potency, µM (top dose mostly 76.4 µM), hits mostly inhibitors | 300,000 compounds, 0.38% hits; active = well fitted curve in the direction sought with a large enough effect; inconclusive = small, poorly fitted or top-dose-only effect, or another doubt; inactive = no such curve, though single readings can be large; an effect the other way counts as inactive or inconclusive;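 note: the screen sought inhibitors and activators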
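Recombinant enzyme (4 nM final) with compounds titrated up to 77 uM and bovine liver glycogen (30 ug) in citrate pH 5.0, 0.01% Tween-20, 37 C 40 min. Released glucose detected by Amplex Red/glucose oxidase (Ex 573/Em 610); AC50 from Hill fits.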
Casp1 catalase: Concentration-Response Counterscreen for Redox Active Inhibitors of Caspase-1: Catalase | 30 tested, under 10 active | Potency, µM (doses to about 57.5 µM), actives largely listed as inhibitors | AID 888, 2007 | caspase-1 Ac-WEHD-AFC fluorescence rate, catalase buffer | shares compounds with FBPA coupling cs
Casp1 confirm: Confirmation Concentration-Response Assay for Allosteric/Competitive Inhibitors of Caspase-1 | shares compounds with FBPA coupling cs | purified caspase-1, fluorogenic substrate cleavage | Potency, µM (series often up to 57.5 µM), most hits filed as inhibitors | 60 compounds, 20% hits | AID 896, 2007
Casp7 confirm: Confirmation Concentration-Response Assay for Allosteric/Competitive Inhibitors of Caspase-7 | recombinant caspase-7, fluorogenic substrate cleavage | shares compounds with FBPA coupling cs | Potency, µM (highest dose often 57.5 µM), most hits filed as inhibitors | 60 tested, under 10 active | AID 897, 2007; active = well fitted inhibition curve with a large enough effect in the main read-out, with a control signal flat, not every such curve was filed as active; inconclusive = small, poorly fitted or top-dose-only effect, or a change in a side signal; inactive = no such curve, though single readings can be large or run the other way
Target sequence (P55210 24-198 limits assumed): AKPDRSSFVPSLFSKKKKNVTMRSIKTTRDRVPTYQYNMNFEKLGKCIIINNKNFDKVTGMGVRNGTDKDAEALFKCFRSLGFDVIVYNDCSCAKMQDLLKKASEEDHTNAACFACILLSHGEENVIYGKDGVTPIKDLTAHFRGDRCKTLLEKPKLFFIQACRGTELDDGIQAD
Target sequence (P55210 207-303 limits assumed): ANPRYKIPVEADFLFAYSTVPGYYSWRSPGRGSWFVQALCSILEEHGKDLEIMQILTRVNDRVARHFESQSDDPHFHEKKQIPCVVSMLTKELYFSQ
Casp7 cysteine: Concentration-Response Counterscreen for Redox Active Inhibitors of Caspase-7: Cysteine | shares compounds with FBPA coupling cs | caspase-7 enzyme with cysteine, fluorogenic substrate, redox counterscreen | Potency, µM (doses to about 57.5 µM), hits mostly inhibitors | 60 tested, under 10 active | AID 908, 2007
CASP7 redox cat: Concentration-Response Counterscreen for Redox Active Inhibitors of Caspase-7: Catalase; shares compounds with FBPA coupling cs; Caspase-7 Ac-DEVD-AFC fluorescence rate, catalase buffer; Potency, µM (doses to about 57.5 µM), most hits filed as inhibitors; 30 tested, under 10 active; AID 909, 2007
Casp1 cysteine: Concentration-Response Counterscreen for Redox Active Inhibitors of Caspase-1: Cysteine. Potency, µM (series often up to 57.5 µM), most hits filed as inhibitors. shares compounds with FBPA coupling cs. recombinant caspase-1, fluorogenic substrate, cysteine buffer. 60 tested, under 10 active
Each line names hits and unclear results; the compound was inactive in the other large screens (follow-up assays come after a bar, where shown). Most compounds without a hit are left out; they make up all but 0.85% or so of the library. Unless noted, calls come from the whole dose curve; as a rule, active = well fitted inhibition curve with a large enough effect in the main read-out, with a control signal flat; inconclusive = small, poorly fitted or top-dose-only effect, or a change in a side signal; inactive = no such curve, though single readings can be large or run the other way.

O=C1NCCCC2c3cc(O)c4ccccc4c3OC12N1CCCCC1 (configuration not stated)	FBPA coupling cs -57, GAA glycogen mod 25µM | Casp1 catalase inactive | Casp1 confirm inactive | Casp7 confirm inactive | Casp7 cysteine inactive | CASP7 redox cat inactive | Casp1 cysteine inactive
COc1cc(=O)[nH]c(SCc2c(F)c(F)c(F)c(F)c2F)n1	none | Casp1 confirm inactive | Casp7 confirm inactive | Casp7 cysteine inactive | Casp1 cysteine inactive
COc1ccc(-c2noc(CC(=O)Nc3ccc(Br)cc3C)n2)cc1	none (no result: B2AR arrestin, GAA inh, aGlu spleen mod, FBPA coupling cs)
CCOC(=O)Nc1sc(NS(=O)(=O)c2ccccc2)nc1C	GAA glycogen mod inconclusive
Oc1ccc2c(c1)c1c3n2CCNC3CCC1 (configuration not stated)	GAA glycogen mod inconclusive (no result: GAA inh, aGlu spleen mod)
CC1(C)C(=O)NC2=C1C(=O)C(=O)c1ccccc12	FBPA coupling cs -76 (no result: B2AR arrestin, GAA inh, GAA glycogen mod) | Casp1 confirm 4µM | Casp7 confirm inconclusive | Casp7 cysteine inactive | Casp1 cysteine inactive
Cc1ccc(-c2c(C3C4C=CCC(C)C4C(=O)N3Cc3ccccc3)ccc3ccccc23)cc1 (configuration not stated)	none (no result: B2AR arrestin, GAA inh, GAA glycogen mod)
CC(=O)Nc1cc(OC(C)=O)c2nonc2c1OC(C)=O	FBPA coupling cs -77, GAA glycogen mod 16µM | Casp1 catalase inactive | Casp1 confirm inactive | Casp7 confirm inactive | Casp7 cysteine inactive | CASP7 redox cat inactive | Casp1 cysteine inconclusive
COc1cccc(Cn2cccc(NC(=O)NC3CCCCC3)c2=O)c1	none | Casp1 catalase inactive | Casp1 confirm inactive | Casp7 confirm inactive | Casp7 cysteine inactive | CASP7 redox cat inactive | Casp1 cysteine inactive
